Screening results as filed in PubChem.
This is one part of a sample in which hits are shown more often than they occur.
HIV RNase H inh-1: blocks HIV-1 RNase H cleavage of RNA/DNA duplex; P04585; inhibition, % at 10 µM; hit rate 1.9% among 65,000; AID 565; RT-RNase H RNA/DNA duplex cleavage, fluorescence; in the data active means inhibition above about 50%
HIV RNase H inh-2: confirmation of HIV-1 reverse transcriptase RNase H inhibitors; Recombinant RT RNase H, fluorescent RNA/DNA duplex cleavage; AID 651; inhibition, % at 10 µM; hit rate 39% among 1,000; shares compounds with HIV RNase H inh-1; in the data active means inhibition above about 48%; inconclusive means no clear call, values can overlap the other calls
Of the large screens only hits and unclear results are named; the others gave an inactive call (follow-up assays come after a bar, where shown).

COc1ccc(NC(=O)C2CCN(S(=O)(=O)c3cccnc3)CC2)cc1Cl	none
Clc1ccc2nc(N3CCN(c4ccccc4)CC3)sc2c1	none
O=C(CSc1nc2ccccc2c(=O)n1-c1ccc(Cl)cc1)c1ccco1	none
COc1ccc(N2C(=O)C(Cl)=C(N3CCN(Cc4ccccc4)CC3)C2=O)cc1	HIV RNase H inh-1 89.8 | HIV RNase H inh-2 inactive
COc1ccc(Cl)cc1NC(=O)CSc1nncn1-c1cccnc1	none
COc1ccc(C2CC(=O)N3CN(c4ccccc4F)CSC3=C2C#N)cc1OC (centres undefined)	HIV RNase H inh-1 59
COc1ccc(N2C(=O)C(Cl)=C(N(CCO)Cc3ccccc3)C2=O)cc1	none
COc1ccc(CCNC(=O)c2c(O)c3cccc4c3n(c2=O)CC4)cc1	HIV RNase H inh-1 83 | HIV RNase H inh-2 67
Cc1cc(OCc2nn[nH]n2)c2c(C)c(Cc3ccccc3)c(=O)oc2c1	none
Cc1ccc(-c2c3c([nH]c(=S)c2C#N)CCCC3)o1	HIV RNase H inh-1 87 | HIV RNase H inh-2 inactive
CCOc1ccccc1-c1nc(-c2ccc(NC(=O)Cc3ccc(OC)cc3)cc2)no1	HIV RNase H inh-1 64 | HIV RNase H inh-2 inconclusive
Cc1ccn2cc(CNS(=O)(=O)c3ccc(Cl)s3)nc2c1	none
CCOC(=O)Cc1csc(SCn2nnc3ccccc3c2=O)n1	none
Cc1ccc(C)n1-c1cccc(C(=O)O)c1	HIV RNase H inh-1 71 | HIV RNase H inh-2 inconclusive
O=C1c2ccccc2C(O)(Cc2ccccc2)N1c1ccc2c(c1)OCO2 (centres undefined)	none
O=C(c1ccco1)N1CCC(c2nc(-c3ccc(F)cc3)no2)CC1	none
Nc1ccc(-c2nc3ccc(-c4nc5ccccc5o4)cc3[nH]2)cc1	HIV RNase H inh-1 72.7 | HIV RNase H inh-2 inactive
O=C(NCCCN1CCN(c2ccccc2F)CC1)Nc1ccc(F)cc1	none
O=C(CSc1nnnn1-c1ccccc1)N1CCc2ccccc21	none
CCC(=O)Nc1sccc1C(=O)OC	none
Brc1ccc2[nH]c3nc(SCCN4CCOCC4)nnc3c2c1	none
COC(=O)c1ccccc1NC(=O)c1sc(=S)n(C)c1N	HIV RNase H inh-1 86.7 | HIV RNase H inh-2 73.6
COc1ccc(C)c2sc(N3CCCC3)nc12	none
Cc1cc(C)nc(N2CCCC(C(=O)NCCC3=CCCCC3)C2)n1 (centres undefined)	none
CCc1c(C)sc(NC(=O)c2cc(C)no2)c1C#N	HIV RNase H inh-1 60.1 | HIV RNase H inh-2 inactive
Cc1c(Cl)cccc1N(CC(=O)NC1CCCCC1)S(C)(=O)=O	none
COc1cccc(-c2nnc(SCC(=O)Nc3ccc4c(c3)OCCO4)n2Cc2ccco2)c1	none
CCn1c(SCC(=O)Nc2ccc(NC(=O)c3ccco3)c(OC)c2)nc2ccccc2c1=O	none
CSC1=C(C#N)C(c2ccc(C(C)C)cc2)CC(=O)N1 (centres undefined)	none
CN(C)c1nc(OCC(=O)NC(C)(C)C)nc(N(C)C)n1	none
CCn1c(COc2ccccc2)nnc1SCC(=O)NC1CCCCC1	HIV RNase H inh-1 63 | HIV RNase H inh-2 inactive
CCn1c(CNC(=O)c2ccc(OC)cc2)nnc1SCC(=O)c1ccccc1	none
CCC(=O)Nc1cc(=O)[nH]c2ncnn12	none
CC(=O)Nc1ccc(Cl)cc1C(=O)O	none
O=C(c1noc2c1CCCCC2)N1CCN(C(c2ccccc2)c2ccccc2)CC1	none
Cc1ccc(-c2nnn(CC(=O)N(Cc3ccccc3)C(C(=O)NC3CCCC3)c3ccncc3)n2)o1 (centres undefined)	none
CN(C(=O)c1cccnc1)c1nnc(-c2ccccn2)s1	none
CCOC(=O)c1cc2sccc2n1CC(=O)N1c2ccccc2CC1C (centres undefined)	HIV RNase H inh-1 57 | HIV RNase H inh-2 inconclusive
Cc1ccc(-c2nnn(CC(=O)N(Cc3cccs3)C(C(=O)NC3CCCC3)c3ccco3)n2)o1 (centres undefined)	none
Nc1nc(C2CC2)c(Sc2sc(N)nc2C2CC2)s1	none
CCOc1ccc(NC(=O)COC(=O)c2cccnc2)cc1	none
COC(=O)/C(C#N)=C1/SC=C(C)N1c1ccccc1	none
Cc1cc2c(c(Sc3ccccc3)n1)C(=O)OC2	none
CC1=CS/C(=C(/C#N)C(=O)N2CCCCC2)N1c1ccccc1	none
COc1cc(NC(=O)c2ncn[nH]2)cc(OC)c1OC	none
COc1cccc(-c2nnc(NC(=O)c3ccc(S(=O)(=O)N4CCOCC4)cc3)o2)c1	none
Cn1nnc2cc(C(=O)N3CCC(c4ccccc4)C3)ccc21 (centres undefined)	none
COC(=O)c1sc(NC(=O)C2CCCCC2C(=O)O)c(C(=O)OC)c1C (centres undefined)	none
CC1=C(C(=O)Nc2ccccc2C)C(c2ccc(C)o2)C2=C(CCCC2=O)N1 (centres undefined)	none
Cc1ccccc1NS(=O)(=O)c1ccc(OCC(=O)N2CCCC2)cc1	none
O=C(NCCc1ccccc1)c1c(O)c2cccc3c2n(c1=O)CC3	HIV RNase H inh-1 74 | HIV RNase H inh-2 84
COc1ccc(C2N(c3cc(Cl)ccc3OC)C(=O)C3CCCN32)cc1 (centres undefined)	none
COc1ccccc1NC(=O)c1cc2ccccc2o/c1=N\O	HIV RNase H inh-1 89.5 | HIV RNase H inh-2 inactive
CCOC(=O)Cc1csc(NC(=O)Cc2cccs2)n1	none
Cc1ccc2c(c1)N(CC(=O)NCCc1c[nH]c3ccccc13)C(=O)CO2	none
Cc1cccc(OCC(=O)Nc2ccc(N3CCCC3)cc2)c1C	none
COc1ccc(OC)c(Nc2nc(-c3sc(N)nc3C)cs2)c1	none
O=C1NC(c2cccs2)Nc2sc3c(c21)CCCC3 (centres undefined)	HIV RNase H inh-1 93.7 | HIV RNase H inh-2 inactive
C=CCOC(=O)C1=C(C)OC(N)=C(C#N)C1c1ccccc1F (centres undefined)	none
CN1CCN(S(=O)(=O)c2ccc(NC(=O)c3ccc(Br)s3)cc2)CC1	none
CCN(CC)CCNC(=O)c1sc2nc(-c3ccccc3)cn2c1C	none
CCCCC12CN3CC(C)(CN(C1)C31C(=O)N(C)c3ccc(C)cc31)C2=O (centres undefined)	none
COc1cccc(Cn2c(=S)[nH]c3ccc(N4CCOCC4)cc3c2=O)c1	none
CN1CCN(C2=C(Cl)C(=O)N(CCc3ccccc3)C2=O)CC1	none
CN1CC(=O)NC1=NC(=O)c1ccc(Cl)c(S(=O)(=O)N2CCCCCC2)c1	none
COc1ccccc1NC(=O)c1ccccc1SC	none
CCOc1ccccc1-c1nn2c(Cc3ccccc3)nnc2s1	none
CCCCOc1ccc(NC(=O)c2cnc(C)cn2)cc1	none
CCOC(=O)N1CCN(C(=O)c2ccc(Cn3c(=S)[nH]c4cc5c(cc4c3=O)OCO5)cc2)CC1	none
CC1(C)CC(=O)CC(C)(C)N1OC(=O)c1ccncc1	none
CSCSC1=C(C#N)C(c2ccc(Cl)cc2)C(C(C)=O)=C(C)N1 (centres undefined)	HIV RNase H inh-1 61 | HIV RNase H inh-2 inactive
COc1cccc(C2C(C#N)=C(N)Oc3c2oc(CO)cc3=O)c1OC (centres undefined)	none
CCn1c(SCC(=O)Nc2nc3ccc(OC)cc3s2)nc2c1c(=O)n(C)c(=O)n2C	none
COc1ccc(NC(C)=O)cc1NC(=O)CN1CCN(CC(=O)Nc2ccc(Cl)cc2)CC1	none
O=C(CN1CCCCC1)Nc1cccc(Br)c1	none
